# Source: PubChem BioAssay (Tox21)
# Records with an inconclusive call do not appear. A call without a number means that no potency is given here. The source made the active and inactive calls. Unless noted, calls follow the shape of the dose curve; as a rule, active = well fitted curve in the direction sought with a large enough effect in the repeat runs; inconclusive = weak or mixed curves; inactive = no such curve, though single readings can be large; an effect the other way counts as inactive or inconclusive.
# Tests used:
# [1] = qHTS assay to identify aromatase inhibitors - cell viability counter screen (AID 743084);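 also: cells stimulated with testosterone during compound exposure; nearly all actives have a fitted effect of over 55% in size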; also: potency is read from the fitted curve at half-maximal effect
# [2] = qHTS assay to identify small molecule that activate the aryl hydrocarbon receptor (AhR) signaling pathway - cell viability counter screen (AID 743086); also: nearly all actives have a fitted effect of over 45% in size; also: potency is read from the fitted curve at half-maximal effect
# How it was run: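 HepG2-AhR-luc (HG2L7.5c1) cells, 4000/well, were preincubated 5 h at 37C, exposed to compound in qHTS format for 24 hr at 37C, then given CellTiter-Fluor for 30 min; viability was read as fluorescence in the reporter wells.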
# [3] = molecular target: Peroxisome proliferator-activated receptor gamma (Homo sapiens) (UniProt P37231); assay: qHTS assay to identify small molecule agonists of the peroxisome proliferator-activated receptor gamma (PPARg) signaling pathway (AID 743094; active = well fitted activation curve with a large enough effect in the signal ratio in the repeat runs, not every such curve was filed as active; the % refers to the signal ratio)
# How it was run: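 HEK293H PPARg-bla cells, 5 h settle at 37C/5% CO2; compound (DMSO) 17 h, 37C; B/G FRET substrate 1 h RT; fluorescence intensity read-out. qHTS format.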
# [4] = qHTS assay for small molecule agonists of the antioxidant response element (ARE) signaling pathway (AID 743202; active = well fitted activation curve with a large enough effect in the signal ratio in the repeat runs, not every such curve was filed as active; the % refers to the signal ratio; also: potency is read from the fitted curve at half-maximal effect)
# How it was run: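 Steps: seed ARE-bla HepG2 cells (2,000/well); incubate 5 h at 37 C; add compounds by pin tool; incubate 16 h at 37 C; add FRET substrate; read fluorescence after 2 h at RT.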
# [5] = qHTS assay for small molecule agonists of the antioxidant response element (ARE) signaling pathway - cell viability counter screen (AID 743203; calls by dose curve; also: nearly all actives have a fitted effect of over 55% in size; also: potency is read from the fitted curve at half-maximal effect)
# How it was run: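 Luminescence read-out (CellTiter-Glo, 30 min at room temperature) measured cell viability in the same wells as the ARE beta-lactamase reporter. HepG2 ARE-bla cells were treated with compounds for 16 hrs at 37C/5% CO2.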
# [6] = qHTS assay for small molecule activators of the heat shock response signaling pathway - cell viability counter screen (AID 743209); also: nearly all actives have a fitted effect of over 50% in size
# How it was run: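 HSE-bla HeLa; 1500 cells/well; overnight 37 C, 5% CO2; compound 5 h 37 C; LiveBLAzer B/G substrate 2.5 h RT; CellTiter-Glo 30 min RT; luminescence.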
# [7] = qHTS assay for small molecule activators of the heat shock response signaling pathway (AID 743210; active = well fitted activation curve with a large enough effect in the signal ratio in the repeat runs, with a control signal flat, not every such curve was filed as active; the % refers to the signal ratio;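 also: HeLa cells with beta-lactamase reporter driven by heat shock elements; series mostly up to about 63 µM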)
# How it was run: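 Activation of heat shock element-controlled beta-lactamase expression is measured in HeLa cells by LiveBLAzer FRET fluorescence, with compound exposure lasting 5 h at 37 C and substrate loading 2.5 h at room temperature.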
# [8] = molecular target: Aryl hydrocarbon receptor (Homo sapiens) (UniProt P35869); assay: qHTS assay to identify small molecule that activate the aryl hydrocarbon receptor (AhR) signaling pathway (AID 743085);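 also: HG2L7.5c1 human HepG2 liver cells with stably integrated DRE-driven firefly reporter; series mostly up to about 70 µM; nearly all actives have a fitted effect of over 15% in size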
# How it was run: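 HepG2 cells (HG2L7.5c1) stably carrying a firefly luciferase reporter driven by 20 dioxin responsive elements were exposed to compound for 24 h at 37C after a 5 h settling period; luminescence rise (ONE-Glo) indicated activation.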
# [9] = qHTS assay to identify small molecule antagonists of the peroxisome proliferator-activated receptor gamma (PPARg) signaling pathway - cell viability counter screen (AID 743194); also: nearly all actives have a fitted effect of over 55% in size
# How it was run: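 PPARg-UAS-bla HEK293H cells were plated, rested 5 h at 37 C, then treated with compounds plus rosiglitazone (50 nM final) for 17 h at 37 C; viability was then read by CellTiter-Glo luminescence after 30 min at room temperature.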
# [10] = molecular target: Peroxisome proliferator-activated receptor gamma (Homo sapiens) (UniProt P37231); assay: qHTS assay to identify small molecule antagonists of the peroxisome proliferator-activated receptor gamma (PPARg) signaling pathway (AID 743191; calls by dose curve; also: series mostly up to about 63 µM; nearly all actives have a fitted effect of over 30% in size)
# How it was run: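 GeneBLAzer PPARg UAS-bla HEK293H cells carrying a UAS-driven beta-lactamase reporter were plated at 3000 cells/well, preincubated 5 h at 37C, then given compound for 17 h at 37C; LiveBLAzer B/G FRET substrate was read after 1 h at room temperature.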
# Peroxisome proliferator-activated receptor gamma (Homo sapiens), sequence (P37231 whole entry, looked up): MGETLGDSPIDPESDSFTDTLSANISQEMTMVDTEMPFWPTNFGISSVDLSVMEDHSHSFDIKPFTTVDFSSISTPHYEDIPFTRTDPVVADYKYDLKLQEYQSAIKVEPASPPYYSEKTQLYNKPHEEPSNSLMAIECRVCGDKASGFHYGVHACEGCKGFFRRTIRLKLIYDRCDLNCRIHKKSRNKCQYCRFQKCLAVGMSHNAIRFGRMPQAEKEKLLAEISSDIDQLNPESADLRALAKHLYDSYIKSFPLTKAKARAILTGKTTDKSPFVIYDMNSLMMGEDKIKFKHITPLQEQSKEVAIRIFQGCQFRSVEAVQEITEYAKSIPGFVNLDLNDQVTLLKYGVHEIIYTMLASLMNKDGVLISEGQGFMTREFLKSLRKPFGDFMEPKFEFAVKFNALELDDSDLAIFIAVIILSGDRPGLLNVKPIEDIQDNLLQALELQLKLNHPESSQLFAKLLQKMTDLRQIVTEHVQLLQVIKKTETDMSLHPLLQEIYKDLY
# Aryl hydrocarbon receptor (Homo sapiens), sequence (P35869 whole entry, looked up): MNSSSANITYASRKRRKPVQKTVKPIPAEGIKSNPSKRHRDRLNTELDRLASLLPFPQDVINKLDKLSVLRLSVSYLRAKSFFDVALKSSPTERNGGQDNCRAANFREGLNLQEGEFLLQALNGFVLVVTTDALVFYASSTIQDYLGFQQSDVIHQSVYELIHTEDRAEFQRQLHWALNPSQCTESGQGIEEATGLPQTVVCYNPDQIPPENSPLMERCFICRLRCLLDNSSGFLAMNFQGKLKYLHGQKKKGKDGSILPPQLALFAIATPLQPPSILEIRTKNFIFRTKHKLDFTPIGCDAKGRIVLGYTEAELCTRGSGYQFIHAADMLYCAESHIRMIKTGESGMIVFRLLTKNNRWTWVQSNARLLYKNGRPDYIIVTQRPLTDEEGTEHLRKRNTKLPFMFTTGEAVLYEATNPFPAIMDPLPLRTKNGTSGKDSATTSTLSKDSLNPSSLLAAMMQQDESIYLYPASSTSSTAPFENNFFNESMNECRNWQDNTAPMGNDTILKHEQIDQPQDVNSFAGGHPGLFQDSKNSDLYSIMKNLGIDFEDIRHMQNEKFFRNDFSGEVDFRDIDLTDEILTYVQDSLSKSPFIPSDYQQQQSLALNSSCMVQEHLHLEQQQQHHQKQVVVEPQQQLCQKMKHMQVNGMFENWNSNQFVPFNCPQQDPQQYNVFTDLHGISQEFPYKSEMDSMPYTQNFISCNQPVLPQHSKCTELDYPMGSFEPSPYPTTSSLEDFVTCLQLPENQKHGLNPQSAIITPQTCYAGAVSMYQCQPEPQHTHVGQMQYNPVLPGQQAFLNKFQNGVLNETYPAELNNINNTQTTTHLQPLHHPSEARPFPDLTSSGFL
SMILES,Potency [1],Potency [2],Potency [3],Potency [4],Potency [5],Potency [6],Potency [7],Potency [8],Potency [9],Potency [10]
CC(=O)[C@H]1CC[C@H]2[C@@H]3C=CC4=CC(=O)CC[C@@]4(C)[C@@H]3CC[C@]12C,inactive,inactive,inactive,13.3 µM (active),inactive,inactive,inactive,,,
CCOC(=O)CC(=O)C(=O)OCC,,inactive,inactive,inactive,inactive,inactive,,inactive,inactive,
CCOC(=O)C(C)Oc1ccc(Oc2nc3ccc(Cl)cc3o2)cc1 (stereo unspecified),inactive,inactive,inactive,,inactive,inactive,inactive,,inactive,
CNCCCC1c2ccccc2C=Cc2ccccc21,inactive,inactive,,,inactive,inactive,inactive,,inactive,
O=C(CCCN1CCC(O)(c2ccc(Br)cc2)CC1)c1ccc(F)cc1,inactive,inactive,inactive,,29.8 µM (active),,inactive,,inactive,
Cc1nc2ccccc2s1,inactive,inactive,inactive,inactive,inactive,inactive,,,inactive,
CCCCC(=O)O[C@]1(C(=O)CO)CC[C@H]2[C@@H]3CCC4=CC(=O)CC[C@]4(C)[C@H]3[C@@H](O)C[C@@]21C,inactive,inactive,,inactive,inactive,inactive,inactive,,inactive,
NC(=O)Cn1c(=O)cc(CCN2CCN(c3nccc4sccc34)CC2)c2ccc(F)cc21,inactive,,inactive,inactive,inactive,inactive,,,inactive,
CC(N)CN (stereo unspecified),inactive,inactive,inactive,inactive,inactive,inactive,,,,
NC(=O)Nc1ccc(Cl)c(Cl)c1,inactive,inactive,inactive,,,inactive,,,inactive,
CC(C)c1nnc2ccc(-c3ocnc3-c3cc(F)ccc3F)cn12,inactive,inactive,inactive,,inactive,inactive,inactive,,inactive,
N#C/C(=C1\SCC(c2ccccc2Cl)S1)n1ccnc1 (stereo unspecified),inactive,inactive,inactive,inactive,inactive,inactive,,,inactive,
Nc1nc(Cl)nc2c1ncn2[C@@H]1O[C@H](CO)[C@@H](O)[C@@H]1F,inactive,inactive,,,inactive,inactive,inactive,,,
C(=C\c1ccccc1)/CN1CCN(C(c2ccccc2)c2ccccc2)CC1,inactive,inactive,,,inactive,inactive,,,,
CO/N=C1\CN(c2nc3c(cc2F)c(=O)c(C(=O)O)cn3C2CC2)CC1CN (stereo unspecified),inactive,inactive,inactive,,inactive,inactive,inactive,,inactive,
CC(C)=CC=O,inactive,inactive,inactive,inactive,inactive,inactive,inactive,,,

SMILES,Potency [1],Potency [2],Potency [3],Potency [4],Potency [5],Potency [6],Potency [7],Potency [8],Potency [9],Potency [10]
CCCCOC(=O)CCS,inactive,inactive,inactive,inactive,inactive,inactive,inactive,,inactive,
c1cc[c]([Bi]([c]2ccccc2)[c]2ccccc2)cc1,inactive,inactive,,,inactive,inactive,,,inactive,
CC(=O)OCC(=O)[C@@]12OC(C)(C)O[C@@H]1C[C@H]1[C@@H]3C[C@H](F)C4=CC(=O)C=C[C@]4(C)[C@@]3(F)[C@@H](O)C[C@@]12C,inactive,inactive,inactive,inactive,inactive,inactive,,,inactive,
O=C(/C=C/c1ccccc1)OCCCc1ccccc1,inactive,inactive,,,inactive,inactive,inactive,,inactive,
Nc1ccc(Cl)cc1[N+](=O)[O-],inactive,inactive,inactive,inactive,inactive,inactive,,,inactive,
COc1cc2[nH]c(=O)[nH]c(=O)c2cc1OC,inactive,inactive,inactive,inactive,inactive,inactive,inactive,,,
COC(=O)Nc1nc2ccc(C(=O)c3cccs3)cc2[nH]1,inactive,inactive,,0.75 µM (active),,inactive,,,inactive,
O=Cc1c(Cl)cccc1Cl,inactive,inactive,inactive,,inactive,inactive,,,,inactive
CCc1nn(CCCN2CCN(c3cccc(Cl)c3)CC2)c(=O)n1CCOc1ccccc1,29.8 µM (active),23.7 µM (active),inactive,,,inactive,,,inactive,
Cc1cc(O)c2c(O)c3c(O)cccc3cc2c1,inactive,inactive,,11.9 µM (active),inactive,inactive,inactive,,inactive,
CC1(C)O[C@@H]2C[C@H]3[C@@H]4CCC5=CC(=O)C=C[C@]5(C)[C@H]4[C@@H](O)C[C@]3(C)[C@]2(C(=O)CO)O1,inactive,inactive,,inactive,inactive,inactive,inactive,,inactive,
CCCOC(=O)c1ccc(N)cc1,inactive,inactive,inactive,,inactive,inactive,inactive,,inactive,
CC(=O)N(c1onc(C)c1C)S(=O)(=O)c1ccc(N)cc1,,,,inactive,inactive,inactive,inactive,,inactive,
CN1Cc2cc(C(=O)N3CCC(C4CCNCC4)CC3)ccc2N[C@@H](CC(=O)O)C1=O,,,,,inactive,inactive,inactive,,inactive,inactive
O=C(CCCN1CCN(c2ccc(F)cc2)CC1)NC1c2ccccc2CSc2ccccc21 (stereo unspecified),,,,,,inactive,inactive,inactive,,
